# Measured values published in the supplement of paper PMC9135407.
# Several values for one entry are separate records, joined by “and”; a condition that tells them apart may be missing. Identical values can stand only once. Counter-ions that a name gives are not always drawn. Out of some 5,800 compounds screened, about 620 (11%) showed activity. What follows is part of a selection rich in actives, with near analogues and random picks from the rest. Unmarked numbers belong to inactive results.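 The calls were made as follows: active = score above a cut-off or among the top three wells of a plate; in these data no inactive exceeds 0.85.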
# Tested on: primary human hepatic stellate cells (donor 1)
# Assay: scaled lipid accumulation score (0 = DMSO-like, 1 = nortriptyline-like); higher = stronger HSC inactivation (lipid re-accumulation), active = hit call of the paper
# Details: 48 h
# [1] = library stock concentration: 1 mM
# [2] = library stock concentration: 3.33 mM
# [3] = library stock concentration: 10 mM
structure (smiles),measurement,setting,value
CCCCC[C@H](O)/C=C/[C@H]1CCC(=O)[C@@H]1C/C=C\CCCC(=O)O [11-deoxy Prostaglandin E2],scaled lipid accumulation score,[1],0.072
CC[C@H](CO)Nc1nc(NCc2ccccc2O)c2ncn(C(C)C)c2n1 [Olomoucine II],scaled lipid accumulation score,[2],0.299
NC1=N[C@@]2(c3cc(NC(=O)c4ccc(F)cn4)ccc3F)COC[C@H]2CS1,scaled lipid accumulation score,[2],0.012
same,scaled lipid accumulation score,[3],0.209
C[C@]12CCC(=O)C=C1CC[C@@H]1[C@@H]2[C@@H](O)C[C@@]2(C)[C@H]1CC[C@]2(O)C(=O)COP(=O)(O)O [Hydrocortisone phosphate triethylamine],scaled lipid accumulation score,library stock concentration: 3.1 mM,≤ -0.001
CCOc1nc2cccc(C(=O)O)c2n1Cc1ccc(-c2ccccc2-c2noc(=O)[nH]2)cc1 [Azilsartan],scaled lipid accumulation score,[2],≤ 0
same,scaled lipid accumulation score,[3],≤ 0
CCCCC[C@H](O)/C=C/[C@H]1C(=O)C[C@H](O)[C@@H]1C/C=C/CCCC(=O)O [5-trans Prostaglandin D2],scaled lipid accumulation score,[1],≤ 0
COC(=O)C1=C(C)NC(C)=C(C(=O)OCCCN2CCC(c3ccccc3)(c3ccccc3)CC2)[C@@H]1c1cccc([N+](=O)[O-])c1 [(R)-(-)-Niguldipine hydrochloride],scaled lipid accumulation score,[3],≤ -0.006
C=C1C(=O)O[C@H]2[C@H]1CC/C(C)=C/CC[C@@]1(C)O[C@@H]21 [(-)-Parthenolide],scaled lipid accumulation score,[2],0.099
same,scaled lipid accumulation score,[3],0.534
C=C1C(=O)OC2CC1C(OC(C)=O)C/C(C)=C/CC/C(C)=C/CC[C@]2(C)O (stereo partly drawn) [Crassin acetate],scaled lipid accumulation score,[3],1.04 (active)
C=C1C(=O)O[C@@H]2/C=C(\C)CC/C=C(\C)CC[C@@H]12 [Costunolide],scaled lipid accumulation score,[2],≤ 0
same,scaled lipid accumulation score,[3],0.163 and ≤ -0.001
C=C1C(=O)O[C@H]2[C@H]1CC/C(C)=C/CC[C@@]1(C)O[C@@H]21 [Parthenolide],scaled lipid accumulation score,,0.539
same,scaled lipid accumulation score,[3],0.317 and 0.269
same,scaled lipid accumulation score,library stock concentration: 20.1 mM,0.417
CCCCCCCC/C=C\CCCCCCCCOC[C@H](COP(=O)([O-])OCC[N+](C)(C)C)OC(C)=O,scaled lipid accumulation score,[1],≤ -0.018
CC(=O)NCC(=O)N[C@H](CCC(=O)O)C(=O)O [N-Acetylglycyl-D-glutamic acid],scaled lipid accumulation score,[3],≤ 0
CN(C)CCCN1c2ccccc2CCc2ccc(Cl)cc21 [Clomipramine hydrochloride],scaled lipid accumulation score,library stock concentration: 5.7 mM,0.836
CN(C)CCCN1c2ccccc2CCc2ccccc21.Cl [Imipramine hydrochloride],scaled lipid accumulation score,[3],1.1 (active)
CN(C)CCCN1c2ccccc2CCc2ccccc21 [Imipramine HCl],scaled lipid accumulation score,library stock concentration: 7.1 mM,0.618
CN(C)CCCN1c2ccccc2CCc2ccccc21 [Imipramine hydrochloride],scaled lipid accumulation score,,0.652
same,scaled lipid accumulation score,library stock concentration: 6.3 mM,0.714
same,scaled lipid accumulation score,[3],0.59
CN(C)CCCN1c2ccccc2CCc2ccc(Cl)cc21 [Clomipramine HCl],scaled lipid accumulation score,[2],0.402
CN(CCCN1c2ccccc2CCc2ccccc21)CC(=O)c1ccc(Cl)cc1 [Lofepramine],scaled lipid accumulation score,[3],0.323
CN(C)CCCN1c2ccccc2CCc2ccc(Cl)cc21.Cl [Clomipramine hydrochloride] [listing 1 of 3 here],scaled lipid accumulation score,,0.968 (active)
CN(C)CCN1C(=O)c2ccccc2N(C)c2ccccc21 [Dibenzepine HCl],scaled lipid accumulation score,library stock concentration: 6.8 mM,≤ 0
CN(C)CCCN1c2ccccc2CCc2ccc(Cl)cc21,scaled lipid accumulation score,[3],0.755
CN(C)CCCN1c2ccccc2CCc2ccccc21,scaled lipid accumulation score,[3],0.493
CN(C)CCCN1c2ccccc2CCc2ccc(Cl)cc21.Cl [Clomipramine hydrochloride] [listing 2 of 3 here],scaled lipid accumulation score,[3],1.01 (active)
CN(C)CCCN1c2ccccc2CCc2ccc(Cl)cc21.Cl [Clomipramine hydrochloride] [listing 3 of 3 here],scaled lipid accumulation score,[3],1.31 (active)
CN(CCCN1c2ccccc2CCc2ccccc21)CC(=O)c1ccc(Cl)cc1,scaled lipid accumulation score,[3],0.191
C[C@@H]1CC[C@@]2(OC1)O[C@H]1C[C@H]3[C@@H]4CC=C5C[C@@H](O)CC[C@]5(C)[C@H]4CC[C@]3(C)[C@H]1[C@@H]2C [Diosgenin],scaled lipid accumulation score,[3],≤ -0.027
CCCCCCCCCCCCCCCC(=O)OC[C@@H](O)COP(=O)(O)O [1-Palmitoyl Lysophosphatidic Acid (sodium salt)],scaled lipid accumulation score,[1],0.001
CCCCCCCCCCCCCCCCOC[C@H](CO)SC(C)=O [2-thio-Acetyl MAGE],scaled lipid accumulation score,[1],≤ 0
"CCCCCC/C=C/C=C\CCCCCCCC(=O)O [9(Z),11(E)-Conjugated Linoleic Acid]",scaled lipid accumulation score,[1],0.029
CCCCCNC(=N)N/N=C/c1c[nH]c2ccc(OC)cc12 [Tegaserod maleate],scaled lipid accumulation score,[3],≤ -0.027
CCCCCNC(=N)N/N=C/c1c[nH]c2ccc(OC)cc12 [Tegaserod],scaled lipid accumulation score,[3],≤ -0.027
CCCCCNC(=N)N/N=C/c1c[nH]c2ccc(OC)cc12,scaled lipid accumulation score,[3],0.13
Cc1cc(-c2ccc(/N=N/c3ccc4c(S(=O)(=O)O)cc(S(=O)(=O)O)c(N)c4c3O)c(C)c2)ccc1/N=N/c1ccc2c(S(=O)(=O)O)cc(S(=O)(=O)O)c(N)c2c1O,scaled lipid accumulation score,[3],0.033
CCCCC[C@H](O)/C=C/[C@@H]1[C@H](C/C=C\CCCC(=O)O)[C@H](O)C[C@H]1O [8-iso Prostaglandin F2.beta.],scaled lipid accumulation score,[1],0.004
CN(C)CCCN1c2ccccc2CCc2ccc(Cl)cc21.Cl [Clomipramine HCl],scaled lipid accumulation score,[3],0.83 (active)
CC[N+]1(C)C2CCC1CC(OC(=O)C1CCC(C(=O)OC3CC4CCC(C3)[N+]4(C)CC)(c3ccccc3)c3ccccc31)C2 (stereo not drawn) [beta- Belladonnine dichloroethylate],scaled lipid accumulation score,,≤ 0
Cc1c(C(N)=O)cc([N+](=O)[O-])cc1[N+](=O)[O-] [Dinitolmide],scaled lipid accumulation score,[2],≤ 0
same,scaled lipid accumulation score,[3],≤ -0.001 and ≤ -0.027
NC1CONC1=O (racemic) [DL-Cycloserine],scaled lipid accumulation score,[3],≤ 0
